Laboratory results: the supplement of paper PMC10849652
Targets with a hit are over-represented here; the source holds about 7,900 in all. About 0.6% of all pairs of compound and target were hits. Unmarked numbers belong to inactive results.

Assays:
Assay in all cases: log2 fold change, soluble protein after heating vs DMSO (PISA); higher = thermal stabilisation; K562 cells, 10 uM, 30 min; active = over 0.2 and 3.5 SD of the protein, either way, in both replicates (recomputed)
bafetinib = compound: Cc1ccc(NC(=O)c2ccc(CN3CC[C@H](N(C)C)C3)c(C(F)(F)F)c2)cc1Nc1nccc(-c2cncnc2)n1 [bafetinib]
Summary of the method: (§1)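 K562 cells at 2×10^6 cells/mL were exposed to 10 μM compound for 30 min, then aliquots were heated for 3 min across 48°C-58°C, pooled, and extracted in PBS containing 0.5% NP-40 at 4°C. The supernatant after 21,000xg for 90 min was taken as soluble protein and measured by TMTpro 16plex LC-MS/MS with channel sums equalised. Thermal stability is reported relative to control samples, with values from duplicates. Fold changes are given on a log2 scale.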

[1] = compound: Cc1cccc(CC(=O)N2CCc3c2ccc(-c2cn(C)c4ncnc(N)c24)c3F)n1
Summary of the method: as §1

nilotinib = compound: Cc1cn(-c2cc(NC(=O)c3ccc(C)c(Nc4nccc(-c5cccnc5)n4)c3)cc(C(F)(F)F)c2)cn1 [nilotinib]
Summary of the method: as §1

[2] = compound: Cc1nc(Nc2n[nH]c3c2CN(C(=O)N[C@H](CN(C)C)c2ccccc2)C3(C)C)c2sccc2n1
Summary of the method: as §1

dasatinib = compound: Cc1nc(Nc2ncc(C(=O)Nc3c(C)cccc3Cl)s2)cc(N2CCN(CCO)CC2)n1 [dasatinib]
Summary of the method: as §1

[3] = compound: Cc1ncc(-c2ccnc(Nc3ccc(S(C)(=O)=O)cc3)n2)n1C(C)C
Summary of the method: as §1

[4] = compound: Cn1cc(-c2ccc3c(c2)CCN3C(=O)Cc2cccc(C(F)(F)F)c2)c2c(N)ncnc21
Summary of the method: as §1

[5] = compound: Cn1cc(-c2ccc3nnc(C(F)(F)c4ccc5ncccc5c4)n3n2)cn1
Summary of the method: as §1

tipifarnib = compound: Cn1cncc1[C@@](N)(c1ccc(Cl)cc1)c1ccc2c(c1)c(-c1cccc(Cl)c1)cc(=O)n2C [tipifarnib]
Summary of the method: as §1

mubritinib = compound: FC(F)(F)c1ccc(/C=C/c2nc(COc3ccc(CCCCn4ccnn4)cc3)co2)cc1 [mubritinib]
Summary of the method: as §1

Chain of UniProt Q9NVC3 (Q9NVC3 whole entry, looked up): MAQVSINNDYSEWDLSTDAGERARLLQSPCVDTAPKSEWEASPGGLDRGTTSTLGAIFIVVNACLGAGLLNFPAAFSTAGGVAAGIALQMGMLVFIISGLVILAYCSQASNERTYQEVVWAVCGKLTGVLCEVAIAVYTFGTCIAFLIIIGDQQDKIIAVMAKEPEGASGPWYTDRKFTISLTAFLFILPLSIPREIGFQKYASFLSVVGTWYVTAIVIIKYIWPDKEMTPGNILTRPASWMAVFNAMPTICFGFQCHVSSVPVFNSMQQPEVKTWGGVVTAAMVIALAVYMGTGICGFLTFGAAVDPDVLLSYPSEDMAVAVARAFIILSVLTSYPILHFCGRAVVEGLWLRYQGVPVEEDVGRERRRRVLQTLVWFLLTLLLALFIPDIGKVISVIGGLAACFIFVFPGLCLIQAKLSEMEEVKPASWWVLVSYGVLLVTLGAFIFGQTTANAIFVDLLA
Chain of UniProt Q9H4I9 (Q9H4I9 whole entry, looked up): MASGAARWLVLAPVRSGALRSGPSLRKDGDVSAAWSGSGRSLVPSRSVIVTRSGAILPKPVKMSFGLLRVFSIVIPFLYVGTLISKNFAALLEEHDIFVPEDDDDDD
Chain of UniProt Q6PCB7 (Q6PCB7 whole entry, looked up): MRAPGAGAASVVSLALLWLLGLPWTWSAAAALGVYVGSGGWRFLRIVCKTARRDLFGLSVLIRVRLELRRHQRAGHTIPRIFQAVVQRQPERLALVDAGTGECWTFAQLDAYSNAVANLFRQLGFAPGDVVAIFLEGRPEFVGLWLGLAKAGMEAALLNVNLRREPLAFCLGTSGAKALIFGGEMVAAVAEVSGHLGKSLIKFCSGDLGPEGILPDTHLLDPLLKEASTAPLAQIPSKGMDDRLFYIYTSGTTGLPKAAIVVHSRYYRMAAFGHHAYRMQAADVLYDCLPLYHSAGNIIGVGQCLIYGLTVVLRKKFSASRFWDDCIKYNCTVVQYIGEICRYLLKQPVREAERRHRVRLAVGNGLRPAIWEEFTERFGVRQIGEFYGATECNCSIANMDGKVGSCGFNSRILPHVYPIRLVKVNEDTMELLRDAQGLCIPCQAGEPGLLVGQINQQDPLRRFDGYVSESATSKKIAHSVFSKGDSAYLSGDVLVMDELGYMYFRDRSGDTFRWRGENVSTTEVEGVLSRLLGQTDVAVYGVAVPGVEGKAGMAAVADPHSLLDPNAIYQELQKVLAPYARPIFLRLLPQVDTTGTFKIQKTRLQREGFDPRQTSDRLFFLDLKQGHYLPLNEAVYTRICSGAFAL
Chain of UniProt O94901 (O94901 whole entry, looked up): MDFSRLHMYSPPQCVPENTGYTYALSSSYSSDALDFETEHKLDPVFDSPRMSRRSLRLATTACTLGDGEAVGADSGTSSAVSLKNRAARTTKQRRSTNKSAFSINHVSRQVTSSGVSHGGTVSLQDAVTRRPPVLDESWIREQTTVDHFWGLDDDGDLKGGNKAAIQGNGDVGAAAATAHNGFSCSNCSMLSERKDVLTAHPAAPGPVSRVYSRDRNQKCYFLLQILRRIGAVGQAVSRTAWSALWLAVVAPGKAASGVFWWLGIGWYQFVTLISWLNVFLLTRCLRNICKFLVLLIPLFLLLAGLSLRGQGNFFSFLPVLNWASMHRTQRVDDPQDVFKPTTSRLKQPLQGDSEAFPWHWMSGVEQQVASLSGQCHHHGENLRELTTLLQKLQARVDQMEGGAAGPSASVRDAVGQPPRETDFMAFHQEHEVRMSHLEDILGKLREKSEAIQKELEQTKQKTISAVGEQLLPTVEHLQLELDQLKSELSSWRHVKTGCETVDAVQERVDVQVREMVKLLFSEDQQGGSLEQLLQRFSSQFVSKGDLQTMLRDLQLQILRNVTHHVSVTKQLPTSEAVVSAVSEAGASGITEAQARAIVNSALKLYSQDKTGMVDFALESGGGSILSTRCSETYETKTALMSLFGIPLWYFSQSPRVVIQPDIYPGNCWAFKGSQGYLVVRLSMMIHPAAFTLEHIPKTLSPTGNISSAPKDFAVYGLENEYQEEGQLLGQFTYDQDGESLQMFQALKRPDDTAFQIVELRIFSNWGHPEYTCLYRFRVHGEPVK
Chain of UniProt Q9BSF4 (Q9BSF4 whole entry, looked up): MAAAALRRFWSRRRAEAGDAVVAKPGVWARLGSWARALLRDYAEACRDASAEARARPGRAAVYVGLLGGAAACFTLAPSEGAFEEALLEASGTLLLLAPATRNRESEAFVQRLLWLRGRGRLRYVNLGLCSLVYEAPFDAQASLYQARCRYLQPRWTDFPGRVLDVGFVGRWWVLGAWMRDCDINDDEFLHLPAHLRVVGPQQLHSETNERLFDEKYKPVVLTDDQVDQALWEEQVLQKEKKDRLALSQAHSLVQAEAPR
Chain of UniProt P78382 (P78382 whole entry, looked up): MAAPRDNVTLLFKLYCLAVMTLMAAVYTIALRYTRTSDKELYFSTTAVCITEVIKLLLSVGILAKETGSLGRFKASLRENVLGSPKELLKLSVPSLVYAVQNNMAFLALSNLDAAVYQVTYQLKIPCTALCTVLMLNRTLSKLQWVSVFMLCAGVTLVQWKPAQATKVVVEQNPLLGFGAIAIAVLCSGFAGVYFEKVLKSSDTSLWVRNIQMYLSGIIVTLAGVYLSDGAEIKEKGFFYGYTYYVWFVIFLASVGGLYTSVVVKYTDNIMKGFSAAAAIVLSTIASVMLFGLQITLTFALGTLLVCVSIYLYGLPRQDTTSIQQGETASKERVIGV
Chain of UniProt Q92581 (Q92581 whole entry, looked up): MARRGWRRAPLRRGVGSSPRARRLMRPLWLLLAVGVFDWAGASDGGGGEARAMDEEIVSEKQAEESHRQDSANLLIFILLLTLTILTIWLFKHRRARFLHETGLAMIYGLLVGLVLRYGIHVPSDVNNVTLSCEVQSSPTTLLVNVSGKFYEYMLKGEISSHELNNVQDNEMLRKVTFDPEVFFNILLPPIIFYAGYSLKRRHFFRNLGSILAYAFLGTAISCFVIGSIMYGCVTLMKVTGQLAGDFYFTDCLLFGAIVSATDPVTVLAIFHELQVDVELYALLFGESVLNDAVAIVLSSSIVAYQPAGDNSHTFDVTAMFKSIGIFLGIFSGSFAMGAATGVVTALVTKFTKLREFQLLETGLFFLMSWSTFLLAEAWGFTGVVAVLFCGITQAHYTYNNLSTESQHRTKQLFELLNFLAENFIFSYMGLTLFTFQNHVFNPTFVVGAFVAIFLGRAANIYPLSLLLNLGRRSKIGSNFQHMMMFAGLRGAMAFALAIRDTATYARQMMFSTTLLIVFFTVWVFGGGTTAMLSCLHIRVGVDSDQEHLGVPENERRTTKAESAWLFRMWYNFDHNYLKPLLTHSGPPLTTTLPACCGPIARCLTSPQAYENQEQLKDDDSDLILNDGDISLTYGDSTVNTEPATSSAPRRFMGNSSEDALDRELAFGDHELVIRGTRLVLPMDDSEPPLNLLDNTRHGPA
Chain of UniProt P51532 (P51532 whole entry, looked up): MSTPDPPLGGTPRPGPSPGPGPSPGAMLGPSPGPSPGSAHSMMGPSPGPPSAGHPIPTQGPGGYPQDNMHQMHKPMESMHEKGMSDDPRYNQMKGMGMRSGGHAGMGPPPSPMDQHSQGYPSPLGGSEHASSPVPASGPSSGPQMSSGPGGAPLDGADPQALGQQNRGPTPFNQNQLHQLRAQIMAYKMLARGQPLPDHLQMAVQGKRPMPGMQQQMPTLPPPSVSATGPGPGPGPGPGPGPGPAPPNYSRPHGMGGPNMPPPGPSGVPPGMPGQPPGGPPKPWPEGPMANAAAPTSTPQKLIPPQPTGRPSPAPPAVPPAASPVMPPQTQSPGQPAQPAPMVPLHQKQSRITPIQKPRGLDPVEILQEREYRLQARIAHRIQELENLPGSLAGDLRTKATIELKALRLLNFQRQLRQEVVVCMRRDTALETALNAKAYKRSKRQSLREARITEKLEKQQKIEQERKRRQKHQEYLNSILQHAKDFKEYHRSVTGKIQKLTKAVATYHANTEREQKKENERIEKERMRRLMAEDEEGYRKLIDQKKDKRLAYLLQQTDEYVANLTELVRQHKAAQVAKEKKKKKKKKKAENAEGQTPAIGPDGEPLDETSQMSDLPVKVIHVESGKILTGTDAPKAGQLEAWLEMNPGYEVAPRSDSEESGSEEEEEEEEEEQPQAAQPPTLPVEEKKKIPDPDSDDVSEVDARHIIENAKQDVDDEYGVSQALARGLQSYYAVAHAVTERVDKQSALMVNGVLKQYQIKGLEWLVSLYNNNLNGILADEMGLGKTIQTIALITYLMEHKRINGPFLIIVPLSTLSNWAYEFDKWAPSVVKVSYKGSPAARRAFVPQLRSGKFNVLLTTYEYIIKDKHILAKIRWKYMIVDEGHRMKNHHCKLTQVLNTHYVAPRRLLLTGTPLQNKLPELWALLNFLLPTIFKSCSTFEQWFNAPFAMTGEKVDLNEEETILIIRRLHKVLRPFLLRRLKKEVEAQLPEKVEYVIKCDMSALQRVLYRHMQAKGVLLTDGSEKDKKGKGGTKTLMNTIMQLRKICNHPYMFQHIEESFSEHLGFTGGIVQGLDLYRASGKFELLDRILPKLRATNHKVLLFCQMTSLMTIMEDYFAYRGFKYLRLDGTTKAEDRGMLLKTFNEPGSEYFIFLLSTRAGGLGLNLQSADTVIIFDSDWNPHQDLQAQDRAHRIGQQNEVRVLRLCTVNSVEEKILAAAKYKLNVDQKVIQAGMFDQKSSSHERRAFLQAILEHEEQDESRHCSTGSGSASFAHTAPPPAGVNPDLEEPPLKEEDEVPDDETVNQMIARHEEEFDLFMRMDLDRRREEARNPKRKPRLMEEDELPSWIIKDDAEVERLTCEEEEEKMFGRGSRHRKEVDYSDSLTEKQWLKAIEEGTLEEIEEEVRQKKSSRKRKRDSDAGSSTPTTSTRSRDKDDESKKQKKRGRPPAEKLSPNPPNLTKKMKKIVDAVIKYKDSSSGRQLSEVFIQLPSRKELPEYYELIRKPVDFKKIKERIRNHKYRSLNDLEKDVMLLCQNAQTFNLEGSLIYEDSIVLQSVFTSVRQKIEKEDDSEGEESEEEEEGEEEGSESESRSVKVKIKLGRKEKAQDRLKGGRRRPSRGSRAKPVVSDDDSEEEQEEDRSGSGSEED

Row | Target | log2 fold change (bafetinib) | log2 fold change [1] | log2 fold change (nilotinib) | log2 fold change [2] | log2 fold change (dasatinib) | log2 fold change [3] | log2 fold change [4] | log2 fold change [5] | log2 fold change (tipifarnib) | log2 fold change (mubritinib)
1 | TIMM29 (UniProt Q9BSF4) | -0.051 | -0.077 | -0.002 | 0.069 | -0.031 | -0.039 | -0.029 | 0.057 | -0.046 | 0.064
2 | SSBP4 (UniProt Q9BWG4) | -0.045 | -0.069 | 0.038 | 0.014 | -0.021 | 0.053 | – | 0.033 | 0.301 | 0.066
3 | SNX12 isoform 1 (UniProt Q9UMY4) | -0.067 | 0.042 | -0.038 | -0.016 | -0.043 | -0.191 | 0.038 | 0.008 | -0.015 | -0.009
4 | TGFBR1 isoform 2 (UniProt P36897) | -0.009 | -0.052 | -0.049 | -0.018 | – | 0.007 | -0.046 | 0.001 | 0.017 | -0.113
5 | SRSF4 (UniProt Q08170) | 0.215 | -0.064 | 0.013 | -0.602 (active) | 0.109 | 0.028 | -0.166 | -0.14 | 0.127 | -0.109
6 | ST6GAL1 (UniProt P15907) | 0.001 | 0.029 | 0.168 | -0.048 | 0.131 | -0.001 | 0.007 | -0.02 | 0.128 | -0.023
7 | STK39 (UniProt Q9UEW8) | -0.09 | 0 | -0.076 | -0.028 | -0.108 | -0.016 | -0.008 | -0.032 | -0.031 | -0.083
8 | SLC25A36 (UniProt Q96CQ1) | -0.049 | -0.003 | -0.01 | 0.182 | -0.136 | -0.138 | 0.033 | -0.004 | -0.075 | -0.078
9 | SNRNP27 (UniProt Q8WVK2) | -0.015 | -0.079 | 0.087 | -0.487 (active) | 0.045 | -0.064 | -0.078 | 0.031 | 0.032 | 0.059
10 | SLC38A7 (UniProt Q9NVC3) | -0.142 | 0.016 | 0.05 | -0.023 | – | -0.053 | -0.005 | 0.084 | 0.056 | -0.007
11 | SYNE2 isoform 2 (UniProt Q8WXH0) | -0.008 | 0.031 | -0.115 | 0.006 | -0.019 | -0.069 | 0.153 | 0.027 | -0.029 | 0.233
12 | SLC8B1 (UniProt Q6J4K2) | -0.149 | 0.006 | – | – | -0.012 | – | -0.019 | 0.103 | 0.058 | –
13 | SYK (UniProt P43405) | 0.276 | – | – | – | -0.356 | – | 0.141 | -0.041 | 0.075 | –
14 | SMARCB1 (UniProt Q12824) | – | -0.277 | – | – | -0.059 | – | -0.122 | – | – | –
15 | TCOF1 isoform 3 (UniProt Q13428) | – | -0.005 | – | – | – | – | – | -0.419 | – | –
16 | SUN1 isoform 9 (UniProt O94901) | – | -0.036 | -0.014 | -0.115 | 0.007 | -0.018 | -0.141 | -0.055 | 0.039 | -0.021
17 | SLC39A1 (UniProt Q9NY26) | – | 0.116 | – | – | – | – | -0.17 | – | – | –
18 | TAOK2 (UniProt Q9UL54) | – | 0.092 | -0.032 | 0.048 | – | -0.028 | – | -0.093 | 0.014 | 0.01
19 | SOX5 (UniProt P35711) | -0.06 | – | -0.437 (active) | -0.011 | – | 0.211 | 0.042 | -0.039 | 0.027 | 0.064
20 | SSB (UniProt E7ERC4) | – | -0.025 | – | – | -0.528 | – | – | – | – | -0.063
21 | SLC9A6 isoform 3 (UniProt Q92581) | -0.096 | – | – | – | 0.065 | – | 0.048 | – | 0.028 | –

Row | Target | log2 fold change (bafetinib) | log2 fold change [1] | log2 fold change (nilotinib) | log2 fold change [2] | log2 fold change (dasatinib) | log2 fold change [3] | log2 fold change [4] | log2 fold change [5] | log2 fold change (tipifarnib) | log2 fold change (mubritinib)
22 | SMDT1 (UniProt Q9H4I9) | -0.138 | 0.006 | – | – | 0.005 | – | 0.137 | – | – | 0.068
23 | THAP9 (UniProt Q9H5L6) | 0.191 | – | 0.03 | -0.009 | -0.082 | -0.04 | 0.119 | 0.072 | – | 0.17
24 | SMPD4 isoform 2 (UniProt Q9NXE4) | -0.026 | 0.151 | – | – | -0.285 | – | 0.09 | – | -0.111 | 0.108
25 | SLC35A1 (UniProt P78382) | 0.005 | – | -0.009 | -0.055 | 0.036 | -0.02 | 0.03 | 0.067 | -0.022 | 0.049
26 | SLC35F6 (UniProt Q8N357) | -0.208 | – | -0.037 | -0.13 | 0.078 | 0.143 | 0.049 | 0.052 | 0.01 | 0.072
27 | SLC29A3 (UniProt Q9BZD2) | -0.111 | – | -0.055 | 0.127 | -0.059 | 0.012 | 0.167 | 0.102 | 0.035 | 0.005
28 | TDP1 (UniProt Q9NUW8) | – | – | – | – | – | – | -0.1 | – | – | –
29 | SP2 (UniProt Q02086) | – | – | – | – | 0.001 | – | – | – | – | –
30 | TM7SF2 (UniProt O76062) | – | – | -0.113 | -0.059 | -0.25 | 0.018 | 0.035 | 0.046 | -0.067 | –
31 | SNX2 isoform 2 (UniProt O60749) | -0.163 | – | – | – | -0.097 | – | 0.16 | – | -0.155 | –
32 | SLC35B1 isoform 2 (UniProt P78383) | -0.018 | – | -0.065 | 0.052 | 0.142 | -0.097 | -0.13 | -0.172 | – | 0.016
33 | TC2N (UniProt Q8N9U0) | – | – | 0.052 | -0.71 (active) | 0.068 | -0.024 | – | -0.153 | – | 0.176
34 | TMBIM6 isoform 2 (UniProt P55061) | -0.135 | – | -0.158 | 0.028 | -0.081 | -0.037 | 0.063 | -0.073 | -0.269 | 0.036
35 | SMARCA4 (UniProt P51532) | 0.149 | -0.118 | – | – | 0.118 | – | -0.036 | 0.033 | 0.197 | 0.101
36 | SLC27A1 (UniProt Q6PCB7) | 0.047 | – | -0.087 | -0.009 | -0.152 | 0.079 | -0.053 | 0.046 | 0.094 | 0.431 (active)
37 | SNRK (UniProt Q9NRH2) | – | – | – | – | -0.061 | – | – | – | -0.079 | –
38 | SLC46A1 (UniProt Q96NT5) | – | -0.016 | – | – | – | – | -0.119 | – | – | –
39 | SLC38A2 (UniProt Q96QD8) | -0.112 | – | -0.037 | 0.039 | 0.047 | 0.029 | -0.055 | 0.029 | -0.073 | 0.017
40 | TM7SF3 (UniProt Q9NS93) | -0.147 | – | -0.004 | 0.005 | 0.005 | -0.029 | -0.034 | 0.034 | 0.019 | 0.147
41 | TCOF1 isoform 6 (UniProt Q13428) | 0.137 | – | -0.102 | 0.14 | – | -0.033 | 0.07 | -0.061 | – | -0.091
